Data on 40 sequences can be found in the OligoGym collection.
Note: reference of the scale not given here.

The first assay concerns the target EPHX1. Nature of the assay: pooled miR-30 sensor sort-seq; sequence = guide strand. The conditions noted are these: shRNA.
Consider TACTTGAACCTCACCCACTTTT, for which the sensor-assay potency score (higher = more potent) is -0.563. On the same count and under the same terms, with TCGTCCAGGGAGAACTTCCTTT the figure was -1.04; with TTCTCCTTGTAGAAGCGCTGGG, -0.596; with AACTTCTCTAGAATATAGGCAG, -0.342.

In turn, TTCAAAAACGTGCTCATCGCTC returned a sensor-assay potency score (higher = more potent) of -0.238.

The sequence TAAAACTCGTAGAAAGAGCCGG had a sensor-assay potency score (higher = more potent) of -0.339. The same measure, in the same setting: with TCATGCTTCTGGGTCATCCAGC the figure was -0.602; with TCTTAGTCTTGAAGTGAGGGTA, 0.435; with TAGGAATAGGAGATGAGCTTTG, -0.367. Still for that read-out and setting: with AAAGTTTCCTCTTTGTCCCGGG the figure was 0.0687; with TTGGAGTTGAAGCCATAGTGGA, -0.99; with TCAATCTTAGTCTTGAAGTGAG, -0.441. The same measure, in the same setting: with TCATCTGACGTTTCCACCTTGA the figure was -0.126; with TTCAATCTTAGTCTTGAAGTGA, -0.0669. Take TCTCCTTGTAGAAGCGCTGGGA: the sensor-assay potency score (higher = more potent) is -0.317. Same read-out and setting: in the case of TGGATCTCCTCATCTGACGTTT it was -0.892.

In the case of TTGGTCAGCAGGTCGTCCAGGG, the sensor-assay potency score (higher = more potent) was -0.558. Same read-out and setting: with TTGTCCCGGGAGATGAACCAGT the figure was -1.24; with AAAACTCGTAGAAAGAGCCGGG, 0.199. TTGTAAAAGATCCTGGCGGTGG yielded a sensor-assay potency score (higher = more potent) of -0.0602. The same measure, in the same setting: in the case of ATCAGCTTGTAAAAGATCCTGG it was -0.191.

In the next assay the target is EPHX2. Described as above. Particulars: shRNA.
On to TAGTGAATCCTTTCTTCCTGAG, for which the sensor-assay potency score (higher = more potent) was -0.285. On the same count and under the same terms, with TTTTATGGAGAAATTCTTGGGG the figure was 0.765; with TTTGATACTCTCCAAAGGGGAC, -0.915. As to TCTGAAACCAGACTTCTTGAAC, the sensor-assay potency score (higher = more potent) was -0.948. Still for that read-out and setting: in the case of AACTGCTGCACATAGAACTGGA it was -0.354; in that of TATCAGGAAGTCAAAGTGCATC, -1.33. Turning to TCTCTCAGCACGGTCGTCCAGC, the sensor-assay potency score (higher = more potent) was -0.771.

TCGCTTGCTCTGAAGAGGCTTT displayed a sensor-assay potency score (higher = more potent) of -0.734.

Consider TTCTTTTATGGAGAAATTCTTG, for which the sensor-assay potency score (higher = more potent) is -0.837.

Consider TTAGAGGACCTCTGAAACCAGA, for which the sensor-assay potency score (higher = more potent) was -0.75. On the same count and under the same terms, in the case of TGGTTCTTGGAAGTAGAGCTGG it was -0.725; in that of TTTATGGAGAAATTCTTGGGGA, 0.378. TTTCTGGAAAGCATCATTCAGA displayed a sensor-assay potency score (higher = more potent) of -0.533. Same read-out and setting: with TTGGATTGCAAGAGGTCGGCAG the figure was -0.532.

Take TTTCTGGCTGAAATCGCCTTGT: the sensor-assay potency score (higher = more potent) was -0.617. Still for that read-out and setting: in the case of TTCAGCTCACACATCAGCTGGG it was 0.39; in that of TCCAAGAATACCAACTCTCGGG, -1.01. On the same count and under the same terms, in the case of TTCCATGCAATATTCTTCTATT it was -0.473; in that of TAGAACTGGATTTCCTCCTCAG, 0.253.
